Data taken from PubChem BioAssay.
The source made the active and inactive calls.

Legend:
[1] = tested on: Plasmodium falciparum Sir2 (PF13_0152, Sir2A); experiment: Plasmodium falciparum Sir2A binding compounds – biochemical, small-molecule microarray, 635 nm fluorescence, primary screen (AID 1098); details: fluorescence 635 nm, higher = more signal;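 note: score merges spot fluorescence intensity with its signal-to-noise ratio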
[2] = probe aDKK1 binding to arrayed compounds – biochemical, biotinylated probe, 635/667 nm fluorescence, primary screen (AID 1099); details: small-molecule microarray, higher = more signal;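 note: score merges 667nm spot fluorescence with signal to noise across triplicate slides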
[3] = probe aCHRDL2 binding to arrayed compounds – biochemical, biotinylated probe, 635/667 nm fluorescence, primary screen (AID 1100); details: small-molecule microarray, higher = more signal
[4] = change in splice reporter luminescence, either direction, cell-based, HEK293, spliceosome inhibition project, primary screen (AID 1101); details: HEK293 splicing luciferase reporter, 24 h, higher = more signal, called active from +8 up or from −8 down;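 note: HEK293 cells carrying a splicing-competent luciferase reporter gene; test concentration not given here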
[5] = target: Fibroblast growth factor 10 (Homo sapiens) (UniProt O15520); experiment: compounds binding fibroblast growth factor 10 – biochemical, small-molecule microarray, 635 nm fluorescence, primary screen (AID 1102); details: FGF10 binding, fluorescence 635 nm, higher = more signal
Fibroblast growth factor 10 (Homo sapiens), sequence (O15520 whole entry, looked up): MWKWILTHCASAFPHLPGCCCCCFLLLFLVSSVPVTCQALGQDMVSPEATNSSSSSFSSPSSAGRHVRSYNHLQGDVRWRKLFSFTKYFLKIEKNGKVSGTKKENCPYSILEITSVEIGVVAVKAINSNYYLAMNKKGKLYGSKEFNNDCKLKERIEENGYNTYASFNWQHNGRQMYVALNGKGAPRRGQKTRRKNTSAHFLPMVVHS

[6] = tested on: glycogen synthase kinase-3 (GSK3A per assay name; protocol says GSK3B); experiment: compounds binding glycogen synthase kinase-3 – biochemical, small-molecule microarray, 635 nm fluorescence, GSK3A, primary screen (AID 1103); details: fluorescence 635 nm, higher = more signal; note: the record names both GSK3A and GSK3B
[7] = target: Epidermal growth factor receptor (Homo sapiens) (UniProt P00533); experiment: compounds binding epidermal growth factor receptor – biochemical, small-molecule microarray, 635 nm fluorescence, primary screen (AID 1104); details: EGFR binding, higher = more signal;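 note: score merges 667 nm emission intensity with spot signal to noise over triplicate slides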
Epidermal growth factor receptor (Homo sapiens), sequence (P00533 whole entry, looked up): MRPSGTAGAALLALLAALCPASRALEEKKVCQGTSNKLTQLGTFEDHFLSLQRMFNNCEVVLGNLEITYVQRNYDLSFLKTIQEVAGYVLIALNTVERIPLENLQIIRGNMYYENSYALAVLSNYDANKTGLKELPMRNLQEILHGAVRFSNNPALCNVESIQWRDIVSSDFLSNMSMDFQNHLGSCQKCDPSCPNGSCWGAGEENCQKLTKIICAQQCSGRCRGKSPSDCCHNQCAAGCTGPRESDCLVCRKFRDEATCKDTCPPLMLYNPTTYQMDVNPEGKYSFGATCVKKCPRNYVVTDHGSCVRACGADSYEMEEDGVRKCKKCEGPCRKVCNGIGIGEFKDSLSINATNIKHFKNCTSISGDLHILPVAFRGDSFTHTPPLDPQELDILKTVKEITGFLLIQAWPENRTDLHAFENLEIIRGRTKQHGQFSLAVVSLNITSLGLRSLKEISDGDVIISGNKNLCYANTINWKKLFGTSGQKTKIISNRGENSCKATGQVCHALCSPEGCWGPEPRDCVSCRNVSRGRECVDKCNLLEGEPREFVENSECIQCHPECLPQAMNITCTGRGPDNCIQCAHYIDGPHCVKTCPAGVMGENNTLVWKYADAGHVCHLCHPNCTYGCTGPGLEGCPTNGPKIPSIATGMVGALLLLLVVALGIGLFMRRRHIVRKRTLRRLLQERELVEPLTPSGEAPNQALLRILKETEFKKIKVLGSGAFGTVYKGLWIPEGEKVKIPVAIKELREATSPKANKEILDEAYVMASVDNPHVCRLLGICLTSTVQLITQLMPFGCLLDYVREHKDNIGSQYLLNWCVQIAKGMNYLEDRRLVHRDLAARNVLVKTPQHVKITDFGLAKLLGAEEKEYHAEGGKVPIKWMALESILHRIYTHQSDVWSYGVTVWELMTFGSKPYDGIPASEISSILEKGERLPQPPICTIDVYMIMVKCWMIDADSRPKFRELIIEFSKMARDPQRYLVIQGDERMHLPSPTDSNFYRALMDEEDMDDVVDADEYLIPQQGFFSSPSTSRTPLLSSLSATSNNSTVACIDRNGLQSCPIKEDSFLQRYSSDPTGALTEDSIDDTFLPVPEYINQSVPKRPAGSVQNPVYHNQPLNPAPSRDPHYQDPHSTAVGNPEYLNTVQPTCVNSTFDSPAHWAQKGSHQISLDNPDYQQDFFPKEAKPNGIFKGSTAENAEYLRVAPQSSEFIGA

[8] = target: Follistatin-related protein 3 (Homo sapiens) (UniProt O95633); experiment: compounds binding follistatin-related protein 3 – biochemical, small-molecule microarray, 635 nm fluorescence, primary screen (AID 1105); details: FSTL3 binding, higher = more signal;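 note: score merges emission near 667 nm and signal to noise per printed spot across three slides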
Follistatin-related protein 3 (Homo sapiens), sequence (O95633 whole entry, looked up): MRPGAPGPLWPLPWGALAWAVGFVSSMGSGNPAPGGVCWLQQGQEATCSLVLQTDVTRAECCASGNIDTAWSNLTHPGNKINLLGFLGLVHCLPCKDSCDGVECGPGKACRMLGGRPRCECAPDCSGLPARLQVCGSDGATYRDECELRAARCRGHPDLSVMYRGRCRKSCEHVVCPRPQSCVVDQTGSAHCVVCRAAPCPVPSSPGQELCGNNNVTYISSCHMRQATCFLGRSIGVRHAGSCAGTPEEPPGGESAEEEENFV

[9] = target: Dickkopf-related protein 1 (Homo sapiens) (UniProt O94907); experiment: small molecules binding DKK1 protein – biochemical, small-molecule microarray, 635 nm fluorescence scan, primary screen (AID 1106); details: higher = more signal;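 note: score merges emission near 667 nm with signal to noise over three replicate slides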
Dickkopf-related protein 1 (Homo sapiens), sequence (O94907 whole entry, looked up): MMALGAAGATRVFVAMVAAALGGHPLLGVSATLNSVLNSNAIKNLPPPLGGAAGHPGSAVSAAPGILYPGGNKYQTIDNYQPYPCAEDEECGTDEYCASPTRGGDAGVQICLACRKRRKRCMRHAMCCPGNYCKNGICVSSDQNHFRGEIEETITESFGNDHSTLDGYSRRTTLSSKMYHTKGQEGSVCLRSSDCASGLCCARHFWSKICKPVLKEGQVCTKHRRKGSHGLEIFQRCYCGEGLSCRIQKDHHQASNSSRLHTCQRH

[10] = tested on: Inhibin beta A chain (activin A); experiment: small molecules binding activin A – biochemical, small-molecule microarray, 635 nm fluorescence scan, primary screen (AID 1107); details: INHBA, higher = more signal;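 note: mouse activin A protein probed at 4.33 µg/mL on printed slides; score merges bound-protein fluorescence near 667 nm with spot signal-to-noise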
[11] = tested on: Human papillomavirus type 1a protein E7 (residues 44-93); experiment: small molecules binding HPV E7 44-93 – biochemical, small-molecule microarray, residues 44-93, 635 nm fluorescence, primary screen (AID 1108); details: fluorescence 635 nm, higher = more signal;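 note: E7 fragment applied at 1 µg/mL in TBST for 1 h at 4 C; score combines spot fluorescence with its signal to noise ratio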
[12] = hepatitis C replication reporter changes, two-sided – Huh7 cells, luciferase reporter, HCV replication inhibitor project, primary screen (AID 1109); details: Huh7 HCV replicon luciferase reporter, 48 h; higher = more signal;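 note: huh7 hepatoma cells harbouring a luciferase neomycin HCV replicon reporter; luciferase luminescence as measure of HCV replicon replication; test concentration not given here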
[13] = target: Left-right determination factor 2 (Homo sapiens) (UniProt O00292); experiment: small molecules binding LEFTY2 protein – biochemical, small-molecule microarray, 635 nm fluorescence scan, primary screen (AID 1110); details: higher = more signal
Left-right determination factor 2 (Homo sapiens), sequence (O00292 whole entry, looked up): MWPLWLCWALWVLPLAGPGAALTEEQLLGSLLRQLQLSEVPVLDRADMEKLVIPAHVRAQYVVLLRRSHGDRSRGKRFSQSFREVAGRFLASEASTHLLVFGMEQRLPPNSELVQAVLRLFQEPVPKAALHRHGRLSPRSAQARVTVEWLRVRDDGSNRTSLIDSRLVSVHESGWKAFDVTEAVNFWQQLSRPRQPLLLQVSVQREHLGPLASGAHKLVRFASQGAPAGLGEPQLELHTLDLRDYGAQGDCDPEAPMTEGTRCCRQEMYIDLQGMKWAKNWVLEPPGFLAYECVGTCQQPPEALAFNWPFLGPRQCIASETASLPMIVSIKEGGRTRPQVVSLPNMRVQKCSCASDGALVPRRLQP

[14] = target: Calmodulin-1 (Homo sapiens) (UniProt P0DP23); experiment: small molecules binding calmodulin-1 with EGTA – biochemical, small-molecule microarray, Cy5-labelled CALM1, profiling panel (AID 1111); details: Cy5-CALM1 binding fluorescence, higher = more signal;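 note: labelled calmodulin applied in Tris saline Tween buffer holding calcium plus EGTA and DTT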
[15] = target: Calmodulin-1 (Homo sapiens) (UniProt P0DP23); experiment: small molecules binding Ca-loaded calmodulin-1 – biochemical, small-molecule microarray, Cy5-labelled CALM1, plus calcium, artefact control for SMM control-protein annotation, profiling panel (AID 1112); details: Cy5-CALM1 binding fluorescence, higher = more signal;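 note: score merges spot fluorescence with signal to noise from triplicate slides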
[16] = probe aWnt5a binding to arrayed compounds – biochemical, biotinylated probe, 635/667 nm fluorescence, primary screen (AID 1113); details: small-molecule microarray, higher = more signal;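 note: score merges 667 nm fluorescence intensity with signal-to-noise per printed feature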
[17] = probe aShh binding to arrayed compounds – biochemical, biotinylated probe, 635/667 nm fluorescence, primary screen (AID 1114); details: small-molecule microarray, higher = more signal;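 note: probe is biotin-labelled aShh protein from a stem cell growth factor screen; measures binding of labelled protein to compounds printed on the slide; score merges feature fluorescence at 667 nm with signal-to-noise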
[18] = probe aNog binding to arrayed compounds – biochemical, biotinylated probe, 635/667 nm fluorescence, primary screen (AID 1115); details: small-molecule microarray, higher = more signal;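 note: probe is biotinylated aNog protein used at 0.15 µg/mL for 1 h at 4 C; z-score combines 667 nm fluorescence of each spot with its signal to noise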
[19] = target: Torsin-1A-interacting protein 1 (Homo sapiens) (UniProt Q5JTV8); experiment: compound microarray binding of lysate hLAP1 – cell lysate, small-molecule microarray, COS7 lysate, 635/667 nm fluorescence, primary screen (AID 1116); details: 635 nm fluorescence, higher = more signal
Torsin-1A-interacting protein 1 (Homo sapiens), sequence (Q5JTV8 whole entry, looked up): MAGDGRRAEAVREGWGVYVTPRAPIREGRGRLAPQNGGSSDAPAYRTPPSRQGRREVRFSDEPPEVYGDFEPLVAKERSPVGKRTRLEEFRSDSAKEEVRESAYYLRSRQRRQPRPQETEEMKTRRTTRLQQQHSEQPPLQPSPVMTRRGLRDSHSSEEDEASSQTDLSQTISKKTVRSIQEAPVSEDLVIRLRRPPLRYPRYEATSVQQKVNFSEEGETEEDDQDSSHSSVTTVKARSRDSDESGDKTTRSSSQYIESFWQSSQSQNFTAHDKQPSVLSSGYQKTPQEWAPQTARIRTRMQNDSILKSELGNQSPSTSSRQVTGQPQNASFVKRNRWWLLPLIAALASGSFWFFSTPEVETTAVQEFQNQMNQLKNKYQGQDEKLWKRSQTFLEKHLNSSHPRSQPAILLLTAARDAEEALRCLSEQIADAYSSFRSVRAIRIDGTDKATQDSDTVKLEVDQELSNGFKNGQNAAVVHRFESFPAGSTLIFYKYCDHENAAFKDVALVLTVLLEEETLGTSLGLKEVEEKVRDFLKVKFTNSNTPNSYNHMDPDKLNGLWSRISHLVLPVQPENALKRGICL

[20] = target: Alpha-bungarotoxin (Bungarus multicinctus) (UniProt P60615); experiment: compounds binding labelled alpha-BTX control protein – biochemical, small-molecule microarray, Alexa647 label, 635/667 nm fluorescence, artefact control for SMM control protein annotation, profiling panel (AID 1117); details: alpha-BTX-A647 binding fluorescence, higher = more signal
Alpha-bungarotoxin (Bungarus multicinctus), sequence (P60615 whole entry, looked up): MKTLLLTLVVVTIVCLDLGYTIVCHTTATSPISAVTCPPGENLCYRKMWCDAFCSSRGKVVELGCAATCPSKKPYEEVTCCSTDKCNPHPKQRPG

## CC1CC/C=C\[C@H]2OC34C=CCN(c5ccc6ccccc6c5)C(=O)[C@H]3N(CCCCCO)C(=O)[C@@H]4C2C(=O)O1 (stereo not given in full)
[1]
  composite z-score: 0.207
[2]
  composite z-score: 0.207
[3]
  composite z-score: 0.62
[4]
  z-score: 0.375 (inactive)
[5]
  composite z-score: -1.34
[6]
  composite z-score: -1.25
[7]
  composite z-score: 0.0445
[8]
  composite z-score: -0.213
[9]
  composite z-score: -1.58
[10]
  composite z-score: -0.522
[11]
  composite z-score: -2.21
[12]
  z-score: 0.324
[13]
  composite z-score: -1.64
[14]
  composite z-score: -0.827
[15]
  composite z-score: -0.16
[16]
  composite z-score: -0.141
[17]
  composite z-score: -0.214
[18]
  composite z-score: -0.119
[19]
  composite z-score: -1.16
[20]
  composite z-score: -1.28

## [N-]=[N+]=NCc1ccccc1C[C@]1(C(=O)N2CCOCC2)N=C(c2ccc(OCCCO)cc2)O[C@H]1c1ccccc1
[1]
  composite z-score: 0.947
[2]
  composite z-score: 0.102
[3]
  composite z-score: 0.904
[4]
  z-score: -1.18 (inactive)
[5]
  composite z-score: 1.39
[6]
  composite z-score: 0.551
[7]
  composite z-score: -0.458
[8]
  composite z-score: 0.223
[9]
  composite z-score: -0.774
[10]
  composite z-score: 0.275
[11]
  composite z-score: 1.25
[12]
  z-score: -3.07
[13]
  composite z-score: -0.712
[14]
  composite z-score: 1.4
[15]
  composite z-score: 0.886
[16]
  composite z-score: -0.0203
[17]
  composite z-score: 0.207
[18]
  composite z-score: -0.376
[19]
  composite z-score: 0.68
[20]
  composite z-score: 1.02

## CN1C(=O)C2C=CC(C(O)C(C)(C)C)N(Nc3ccccc3)C2C1=O (stereo not given)
[1]
  composite z-score: 1.24
[2]
  composite z-score: -0.108
[3]
  composite z-score: 0.211
[4]
  z-score: 1.06 (inactive)
[5]
  composite z-score: -0.0353
[6]
  composite z-score: -0.0258
[7]
  composite z-score: -0.639
[8]
  composite z-score: -0.543
[9]
  composite z-score: -0.406
[10]
  composite z-score: 0.941
[11]
  composite z-score: -0.911
[12]
  z-score: 0.813
[13]
  composite z-score: -0.428
[14]
  composite z-score: -0.0143
[15]
  composite z-score: -0.395
[16]
  composite z-score: -0.0405
[17]
  composite z-score: -0.24
[18]
  composite z-score: 0.779
[19]
  composite z-score: -0.0378
[20]
  composite z-score: 0.531

## CC(C)OC(=O)C1=CCC(c2cccc(Cl)c2)O1 (stereo not given)
[1]
  composite z-score: 1.58
[2]
  composite z-score: -0.306
[3]
  composite z-score: 0.461
[4]
  z-score: -2.49 (inactive)
[5]
  composite z-score: -1.34
[6]
  composite z-score: -0.33
[7]
  composite z-score: -1.71
[8]
  composite z-score: -0.715
[9]
  composite z-score: -2.24
[10]
  composite z-score: -1.41
[11]
  composite z-score: 1.07
[12]
  z-score: -2.34
[13]
  composite z-score: -1.44
[14]
  composite z-score: 0.222
[15]
  composite z-score: 0.45
[16]
  composite z-score: 0.0654
[17]
  composite z-score: 0.16
[18]
  composite z-score: -0.347
[19]
  composite z-score: 0.0025
[20]
  composite z-score: 0.274

## CC(C)[Si]1(C(C)C)O[C@@H](c2ccccc2)c2cc(-c3ccc(-c4ccc(Cl)c(Cl)c4)o3)nc(CCc3ccccc3)c21
[1]
  composite z-score: -0.708
[2]
  composite z-score: 0.147
[3]
  composite z-score: 0.731
[4]
  z-score: 0.428 (inactive)
[5]
  composite z-score: -0.707
[6]
  composite z-score: -0.345
[7]
  composite z-score: -0.844
[8]
  composite z-score: -1.54
[9]
  composite z-score: -1.25
[10]
  composite z-score: 0.949
[11]
  composite z-score: 0.0027
[12]
  z-score: -2.07
[13]
  composite z-score: -1.32
[14]
  composite z-score: -0.411
[15]
  composite z-score: 0.873
[16]
  composite z-score: -0.152
[17]
  composite z-score: 0.0141
[18]
  composite z-score: -0.0118
[19]
  composite z-score: -0.193
[20]
  composite z-score: -1.17

## COC(=O)[C@@]1(Cc2ccc(OC)cc2)[C@H]2c3cc(C(=O)N4CCCC4)n(CCN4CCOCC4)c3C[C@H]2CN1C(=O)c1ccccc1
[1]
  composite z-score: 1.25
[2]
  composite z-score: 2.6
[3]
  composite z-score: 1.52
[4]
  z-score: 0.0643 (inactive)
[5]
  composite z-score: 1.35
[6]
  composite z-score: 0.325
[7]
  composite z-score: 0.947
[8]
  composite z-score: 0.629
[9]
  composite z-score: -0.138
[10]
  composite z-score: 0.492
[11]
  composite z-score: 1.04
[12]
  z-score: -0.882
[13]
  composite z-score: 0.285
[14]
  composite z-score: 1.55
[15]
  composite z-score: 1.21
[16]
  composite z-score: 1.19
[17]
  composite z-score: 2.65
[18]
  composite z-score: 2.75
[19]
  composite z-score: 0.934
[20]
  composite z-score: 0.609
